# Only some compounds are listed: those with a hit (about 19% of all), similar ones and a draw of the others.
# HT1080-NT tox = kills 2HG-producing HT-1080-NT fibrosarcoma cells. hit rate 1.6% among 360,000. Potency, µM (highest dose often 46.1 µM), actives largely listed as cytotoxic. HT-1080-NT fibrosarcoma viability, CellTiter-Glo ATP luminescence, 48 h;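 further: NT is the 2HG producing partner of a matched IDH1 knockdown line; nearly all actives have a fitted effect of over 55% in size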
#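 A 48-hour cytotoxicity screen used HT-1080-NT cells plated 2 hours before compound delivery. ATP-based CellTiter-Glo luminescence measured viability, normalized to DMSO and no-cell controls.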
# IL1B secr inh = inflammasome signaling inhibition, IL-1 beta readout | THP-1 LPS/ATP IL-1B secretion, AlphaLISA, 16 h; stronger effect = lower value | activity change, % at 57.5 µM | hit rate 4.7% among 360,000; in the data active means activity change below about -50%; inconclusive means mostly about -30% to -49%
#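 THP-1 cells pretreated 1 hr with compounds (up to 57.5 uM final), then stimulated with LPS (250 ng/mL final) plus ATP (1.25 mM final); secreted IL-1B measured by AlphaLISA after 16 hr, decreased signal indicating inhibition.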
# HT1080 IDH1KD tx = toxicity to HT-1080 IDH1 knockdown cells (counter line); HT-1080 IDH1 knockdown viability, ATP luminescence, 48 h; Potency, µM (series often up to 46.1 µM), most hits filed as cytotoxic; hit rate 2% among 360,000
#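 IDH1KD HT-1080 cells, 750/well, RPMI + 5% FBS; compound pinned after 2 h settling; 48 h, 37 °C; CellTiter-Glo luminescence; % activity normalised to DMSO and no-cell wells; curves fitted, classed by r2 and efficacy.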
# TDP1 cell CPT = DT40-hTDP1 cell growth loss with CPT. chicken DT40 Tdp1-/-;hTDP1 cells + 20 nM CPT, ATP luminescence, 48 h. Potency, µM (highest dose often 46.2 µM), actives largely listed as inhibitors. AID 686979. hit rate 12% among 420,000; further: nearly all actives have a fitted effect of over 55% in size
#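 Chicken DT40 Tdp1-/- cells complemented with human TDP1, 400 cells/well, exposed to compounds plus 20 nM camptothecin for at least 48 h at 37 C; viability read as ATP content by CellTiter-Glo luminescence.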
# DT40 TDP1 no CPT = qHTS for Inhibitors of human tyrosyl-DNA phosphodiesterase 1 (TDP1): qHTS in cells in absence of CPT. DT40 Tdp1-/- hTDP1 cells, no CPT, ATP luminescence, 48 h. Potency, µM (top dose mostly 46.2 µM), usual class: inhibitors. hit rate 15% among 420,000. AID 686978, 2013; further: nearly all actives have a fitted effect of over 55% in size
#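 Readout: luminescence from CellTiter-Glo after 30 min in the dark at RT. Cells: DT40 Tdp1-/- with stable hTDP1, 400/well. Exposure: compounds alone, ≥48 hr, 37 °C.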
# Hits are given with their value; – = inactive; ? = inconclusive; · = not tested or not shown; ! = not confirmed by another sample; [ ] = remark or other dose. Unless noted, the call rests on the fitted dose curve; in most records, active means well fitted curve in the direction sought with a large enough effect; inconclusive means small, poorly fitted or top-dose-only effect, or another doubt; inactive means no such curve, though single readings can be large; an effect the other way counts as inactive or inconclusive.
SMILES,HT1080-NT tox,IL1B secr inh,HT1080 IDH1KD tx,TDP1 cell CPT,DT40 TDP1 no CPT
CCOc1cc(CNc2ccccc2)cc(Br)c1OCC(=O)NC(C)(C)C,?,-87,?,?,?
Cc1csc(NC(=O)c2cc3c(s2)CCCCC3)n1,?,-63,?,?,15µM
Cc1nc2ccc(NC(=O)c3ccc(S(=O)(=O)N(C)c4ccccc4)cc3)cc2s1,–,-62,?,?,23µM
Cc1ccccc1C(=O)N1CCC(C(=O)Nc2ccc(S(=O)(=O)N3CCCC3)cc2)CC1,–,–,–,?,18.4µM
CC1(C)c2ccccc2C(=O)c2ccccc21,–,–,–,–,?
O=C(O)Cc1cn(Cc2cccc(Cl)c2)c2ccccc12,–,–,–,–,–
Nc1nc(-c2ccccc2)[nH]c(=O)c1N,–,–,–,26µM,?
CCc1ccc(NC(=O)CCn2nc(C)c(S(=O)(=O)N3CCCCC3)c2C)cc1,–,–,–,23µM,18µM
COc1cc(-c2nc3ccccn3c2N)ccc1O,–,–,–,–,?
CCCCCCn1c(=O)c(-c2ccccc2)c(O)c2ccccc21,–,–,–,–,–
CC(=O)N1CCN(S(=O)(=O)c2ccc(S(=O)(=O)NC3CCCCC3)cc2)CC1,–,–,–,–,?
O=c1[nH]nc(SCCS(=O)(=O)c2ccc(F)cc2)n1-c1ccc2c(c1)OCCO2,–,-91.8,?,?,16.4µM
Cn1ccnc1/C(=N\NC(=O)c1ccccc1)c1cccc([N+](=O)[O-])c1,–,-51,–,–,?
CSCC[C@H](NC(=O)C(C)Oc1ccc(Cl)cc1)c1nc2ccccc2[nH]1 (some centres not stated),–,–,–,–,?
O=[N+]([O-])c1cccc2nc3ccccc3c(NCCCn3ccnc3[N+](=O)[O-])c12,?,-102,0.082µM,0.15µM,0.18µM
COc1ccc(Nc2nc3ccccc3c3nnc(C)n23)cc1Cl,·,·,·,10µM,6.5µM
S=C(Nc1ccc(Cl)cc1)N1CCN(Cc2ccccc2)CC1,–,–,–,–,–
O=C(NCCc1ccc(F)cc1)Nc1ccc2c(c1)OCO2,–,?,–,18µM,?
O=C1C2C3C=CC(C3)C2C(=O)N1c1ccccc1 (configuration not stated),–,–,–,–,–
Cc1sc2nc(CN(C(=O)NC3CCCCC3)C3CCCC3)[nH]c(=O)c2c1C,–,–,–,?,16µM
COc1ccc(/C=C/C(=O)c2ccc(OC)cc2OC)cc1,–,-105,–,?,?
COc1ccc(C(C)=O)cc1Cn1c(C)c(C(=O)NCc2ccc3c(c2)OCO3)sc1=O,–,–,–,?,?
Cc1ccc(COc2ccccc2C(=S)N2CCCC2)cc1,–,–,–,?,21µM
COCC1CCN(C(=O)c2cc(COc3ccc4c(c3)CCCC4)on2)C1 (configuration not stated),–,-62,–,?,–
O=C(NC1CCCCC1)N1CCC(n2c(=O)[nH]c3ccccc32)CC1,–,–,–,?,–
SMILES,HT1080-NT tox,IL1B secr inh,HT1080 IDH1KD tx,TDP1 cell CPT,DT40 TDP1 no CPT
CCOC(=O)c1sc(NC(=O)c2ccccc2OCC)nc1C,–,–,–,21µM,?
CN1C(=O)C(C)(C)c2cc(S(=O)(=O)NCC3CCC(C(=O)NCc4ccccc4)CC3)ccc21 (configuration not stated),–,–,–,?,16µM
Oc1ccccc1C=NNC(=S)Nc1ccc(F)cc1,?,-95.0,5.8µM,0.92µM,1.46µM
CC1CCN(CC(O)COc2ccc(-c3ccccc3)cc2)CC1 (configuration not stated),?,–,–,?,18.4µM
Cc1[nH]c2ccccc2c1/C=N/n1cnnc1,–,–,–,–,–
CSCCC(NC=O)C(=O)NC(C)C(=O)O (configuration not stated),–,–,–,2.9µM,0.65µM
Cc1cc2c(cc1[N+](=O)[O-])NC(CNC(C)C)CC2 (configuration not stated),–,–,–,–,?
O=C(COc1ccc(/C=N/NS(=O)(=O)c2ccccc2)cc1)NCc1ccccc1,–,–,–,–,–
CSCC(=O)NC1CCCc2c1cnn2-c1ccc(C)c(C)c1 (configuration not stated),–,–,–,–,?
CCOC(=O)c1c(NC(=O)Cc2cccs2)sc(C(=O)NC2CCCCC2)c1C,–,–,–,?,16.4µM
Cc1n[nH]c(=O)nc1Nc1ccc(O)cc1,–,–,–,–,–
CCCCCCCCCCCCOC(=O)C[N+](C)(C)C,–,·,–,–,–
CC1CCC2(CC1)NC(=O)N(CC(=O)N1CC(C)CC(C)C1)C2=O (configuration not stated),–,–,–,–,–
CCCN1C(=O)/C(=C/c2nc3ccccc3c(=O)[nH]2)c2cc(C)ccc21,–,–,–,20.6µM,8.2µM
Cc1ccc(C(=O)N(Cc2ccco2)Cc2ccco2)cc1,·,·,·,–,?
CCOC(=O)c1c(C)n(C)c2cc(-c3ccc(C)cc3)c(O)cc12,–,–,–,–,–
CC(=O)C(C(C)=O)c1c(Cl)c(O)c(O)c2c(C(=O)c3ccccc3)coc12,?,–,12µM,4.6µM,3.7µM
COc1ccc(CN2C(=O)C(C)Nc3ncnc(N4CCc5ccccc5C4)c32)cc1 (configuration not stated),2.1µM,–,2.3µM,4.6µM,4.6µM
COc1ccc(N(Cc2ccccc2)C(=O)c2ccccc2[N+](=O)[O-])cc1,–,–,–,?,9.2µM
CC1CCCCN1c1nnc(NC(=O)c2cc(-c3ccc(Br)cc3)on2)s1 (configuration not stated),–,–,–,?,?
CCOC(=O)N1CCN(C(=S)Nc2cccc(C)c2)CC1,–,–,–,–,–
COc1cccc(CN2CCN(Cc3cc(OC)c(OC)c(OC)c3)CC2)c1OC,–,–,–,?,?
CC1CCN(Cc2c(C#N)c3ccccc3n2C)CC1,–,?,–,–,?
